High-throughput results (PubChem BioAssay)
PfHsp90 yeast 2 = growth inhibition of yeast expressing Plasmodium Hsp90 | S. cerevisiae expressing PfHsp90, BacTiter-Glo ATP, 48 h; yeast lacking PDR1 and PDR3 efflux regulators | inhibition, % at 9.4 µM | actives 0.32% (n = 310,000);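 active = every replicate shows inhibition above about 80%, whatever the replicate mean, limit read from the data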;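 also: 0% = DMSO neutral controls and 100% = 20 µM radicicol positive controls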
tim23-1 inh = growth inhibitors of tim23-1 mutant yeast | S. cerevisiae tim23-1 growth, BacTiter-Glo luminescence, 24 h | inhibition, % at 20 µM | actives 1.3% (n = 330,000);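 active = growth inhibition of the mutant yeast at or above 50%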;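 also: temperature-sensitive mutant grown at 25 °C; plate controls were DMSO-treated mutant yeast for no effect and medium wells lacking yeast for full effect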
SKKanGAS inh = inhibitors of SKKanGAS S. pyogenes growth in kanamycin (SK-promoter or general growth effect); BacTiter-Glo, 6 h; inhibition, % at 7.5 µM; actives 1.3% (n = 300,000);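 active = mean replicate score, as percent of positive control median, at least 50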;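 also: strain carries kanamycin resistance gene driven by streptokinase promoter and grows in 40 µg/ml kanamycin; loss of luminescence reflects streptokinase promoter inhibition or plain growth inhibition; 0% = median of DMSO wells and 100% = positive control at its reference dose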
tim10-1 inh = tim10-1 yeast growth inhibition; inhibition, % at 20 µM; actives 2.2% (n = 330,000); S. cerevisiae tim10-1 ts strain growth, BacTiter-Glo, 24 h;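 active = inhibition of at least 40%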;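 also: mutant grown at 25 °C; 0% = DMSO wells with yeast and 100% = wells holding no yeast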
EBI2 block = blocks human EBI2 receptor beta-arrestin signaling | inhibition, % at 5 µM | EBI2 beta-arrestin recruitment, luminescence, 7a,25-OHC stimulated | P32249 | actives 0.81% (n = 360,000) | AID 651636; in the data active = inhibition above about 38%;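 also: enzyme fragment complementation signal reports receptor beta-arrestin coupling in cells; 0% = agonist plus DMSO wells and 100% = wells without agonist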
Target sequence (P32249 whole entry, looked up, the tested form may be a part): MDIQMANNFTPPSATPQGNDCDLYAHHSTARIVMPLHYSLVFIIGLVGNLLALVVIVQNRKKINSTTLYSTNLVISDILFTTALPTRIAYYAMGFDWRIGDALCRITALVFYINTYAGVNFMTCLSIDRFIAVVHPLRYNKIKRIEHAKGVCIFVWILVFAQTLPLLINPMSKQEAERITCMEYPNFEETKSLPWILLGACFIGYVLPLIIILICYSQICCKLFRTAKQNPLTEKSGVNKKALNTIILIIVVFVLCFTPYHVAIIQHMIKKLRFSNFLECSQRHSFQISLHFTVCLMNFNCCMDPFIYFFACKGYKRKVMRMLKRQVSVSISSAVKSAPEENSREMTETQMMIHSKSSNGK
TIM10 inh = growth inhibitors of TIM10 yeast strain | inhibition, % at 10 µM | AID 463195 | actives 1.4% (n = 330,000) | S. cerevisiae TIM10 strain growth, BacTiter-Glo luminescence, 24 h;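 active = inhibition of 40% or more at the single tested concentration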;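 also: wild-type TIM10 isogenic control strain grown at permissive 25 °C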
tim10-1 conf = confirmation of tim10-1 mutant yeast growth inhibitors; shares compounds with tim10-1 inh; S. cerevisiae tim10-1 ts strain growth, BacTiter-Glo, 24 h; inhibition, % at 20 µM; actives 56% (n = 7,400);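 active = inhibition of yeast growth at or above a set limit in either of two repeat tests at 20 µM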;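 also: tim10-1 mutant grown at permissive 25 °C to find synthetic lethal compounds; 0% = DMSO yeast wells and 100% = medium wells without yeast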
* hit, by the source's call; · = no result shown. In the library only some 4.7% were active in any assay of this set; here they are far more common.

SMILES	PfHsp90 yeast 2	tim23-1 inh	SKKanGAS inh	tim10-1 inh	EBI2 block	TIM10 inh	tim10-1 conf
COc1cc(C(=O)NC(=S)NNC(=O)c2cnccn2)cc(OC)c1OC	-43	-15	15	-1	-9	4	·
c1ccc(-c2csc(CN3CCCCC3)n2)cc1	10	·	·	·	3	·	·
CC1CCCC2(C1)NC(=S)c1c(sc3c1CCCC3)N2 (centres undefined)	5	31	16	42*	0	12	23
CCOC(=O)CSc1n[nH]c(-c2ccco2)n1	3	20	3	8	-4	4	·
O=S(=O)(c1ccc2c(c1)CCCN2)N1CCCC2CCCCC21 (centres undefined)	-11	45	12	47*	1	18	26
CCOC1=C2[C@@H](CN(S(=O)(=O)c3ccc(C)cc3)[C@H]2c2cccs2)[C@H]2C(=O)N(c3ccccc3)C(=O)[C@H]2C1	·	·	·	·	3	·	·
CCc1ccc(-c2ccc3nnc(SC)n3n2)cc1	-40	42	12	56*	-19	17	18
COC(=O)[C@]1(C)N[C@H](c2ccc(SC3CCCCC3)c(OC)c2)[C@@H]2C(=O)N(C)C(=O)[C@@H]21	4	18	5	12	-7	15	·
Cc1ccc(S(=O)(=O)NC(C)(C)C)cc1C(=O)OC(C)C(=O)NC1CC1 (centres undefined)	3	8	-2	0	-12	1	·
CCn1c(CN2CCN(c3ccc(Cl)cc3)CC2)nc2ccccc21	39	36	·	52*	6	36	34*
COc1ccc(/C(N)=N/OC(=O)CN(C)S(=O)(=O)c2ccccc2)cc1	-28	-7	·	-9	13	-17	·
O=C(Nn1c(SCc2ccc(F)cc2)nc2ccsc2c1=O)c1ccccc1	-39	26	4	40*	-4	20	19
CCOC(=O)N=Nc1c(O)n(CC(=O)OC)c2ccccc12	9	1	-2	8	4	3	·
COc1ccc(C2NC(=S)NC(O)(C(F)(F)F)C2C(=O)c2cccs2)cc1 (centres undefined)	·	15	1	43*	-1	2	16
C[C@@H]1CN([C@H](C)CO)C(=O)CCCn2nncc2CO[C@@H]1CN(C)S(=O)(=O)c1ccc2c(c1)OCCCO2	·	·	·	·	-6	·	·
O=S(=O)(N/N=C1/CC(c2ccccc2)Oc2ccccc21)c1ccc(Br)cc1 (centres undefined)	·	29	36	41*	7	29	29*
Oc1cccc(Oc2ncc(C(F)(F)F)cc2Cl)c1	-21	13	-6	49*	2	24	40*
CC(/C=N/Nc1nc(C)cc(C)n1)=C\c1ccc(C(C)C)cc1	8	39	-5	46*	0	20	35*
Cc1ccc(-c2cc(C(=O)Nc3ccccc3C)c3ccccc3n2)o1	·	14	5	49*	-4	9	26
CCC1CCCCN1C(=O)c1ccc([N+](=O)[O-])o1 (centres undefined)	30	44	-4	54*	1	38	35*
CCOc1cc(/C=C2\N=C(SC)SC2=O)cc([N+](=O)[O-])c1OC(C)=O	26	46	8	42*	2	15	26
COc1ccc(-c2csc3ncnc(Cl)c23)cc1	12	18	4	36	3	-5	·
CC(OC(=O)COc1ccc(Nc2ccccc2)cc1)C(=O)N(C)c1ccccc1 (centres undefined)	1	31	0	42*	13	13	30*
O=C(NCc1ccc2c(c1)OCO2)C1CCCN1C(=O)Nc1ccc(Cl)cc1 (centres undefined)	-18	-2	4	-3	-9	-20	·
C/C(CCc1oc2ccc(Cl)cc2c1-c1ccc(C)o1)=N\O	-21	26	18	42*	21	37	43*
CCOC(=O)N1CCC(N2Cc3cccc(C(=O)Nc4ccc(CC)cc4)c3C2=O)CC1	·	29	35	39	29	30	·
